MARV entry inh = blocks Marburg virus binding to or entry into cells. Marburg virus pseudotyped entry inhibition, cell reporter. Potency, µM (titrated, usually from 37.8 µM), for the others: top-dose activity change, negative = inhibition, usual class: inhibitors. 300,000 compounds, 1.8% hits. AID 540276; calls by dose curve; tested in HEK293 cells; further: potency means the concentration at half of the fitted maximal effect
HCV inh = inhibitors of hepatitis C virus infection. Huh7.5.1 HCVcc-Cre infection, luciferase reporter, 44 h. 340,000 compounds, 3.4% hits. Potency, µM (top dose mostly 41.8 µM), inactives show top-dose activity change, negative = inhibition, hits mostly inhibitors. AID 651820; further: potency means the concentration at half of the fitted maximal effect
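Infectious HCV cell culture screen: compound-treated cells (1,000/well, pre-plated 4 h) are infected with HCVcc-Cre at roughly 0.5 moi and grown 44 h. Infection is quantified by luciferase signal after 15 min substrate incubation at room temperature.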
Lassa entry inh = blocks Lassa virus binding to or entry into cells; Lassa virus pseudotype entry inhibition, cell reporter; Potency, µM (top dose mostly 37.9 µM), for inactives: at the highest dose activity change, negative = inhibition, actives largely listed as inhibitors; 300,000 compounds, 1.2% hits; calls by dose curve; tested in HEK293 cells; further: potency means the concentration at half of the fitted maximal effect; nearly all actives have a fitted effect of over 50% in size
FMDV antiviral = blocks foot and mouth disease virus | FMDV antiviral cell-based qHTS | Potency, µM (series often up to 57.9 µM), inactives show top-dose activity change, negative = inhibition, most hits filed as inhibitors | 410,000 compounds, 1.2% hits | AID 1159524; calls by dose curve; tested in HEK293T cells; further: read-out not given here; potency means the concentration at half of the fitted maximal effect; nearly all actives have a fitted effect of over 45% in size
FBPA Giardia inh = Giardia lamblia aldolase inhibition; Potency, µM (top dose mostly 59.6 µM), for inactives: at the highest dose activity, negative = inhibition, actives largely listed as inhibitors; 290,000 compounds, 0.71% hits; purified Giardia FBPA; further: potency means the concentration at half of the fitted maximal effect; nearly all actives have a fitted effect of over 55% in size
Target sequence (A8B2U2 whole entry, looked up): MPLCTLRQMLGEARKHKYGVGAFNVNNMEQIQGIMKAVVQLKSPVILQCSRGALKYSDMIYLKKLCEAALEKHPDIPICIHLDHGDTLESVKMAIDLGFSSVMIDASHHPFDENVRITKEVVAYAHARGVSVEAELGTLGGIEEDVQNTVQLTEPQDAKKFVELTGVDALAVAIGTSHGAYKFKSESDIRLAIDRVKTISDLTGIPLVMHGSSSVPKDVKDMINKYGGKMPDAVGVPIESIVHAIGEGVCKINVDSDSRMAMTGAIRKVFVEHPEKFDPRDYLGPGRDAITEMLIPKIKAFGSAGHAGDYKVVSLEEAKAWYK
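40 nM FBPA preincubated 10 min at RT with compound (up to 57.5 uM final), then substrate plus GAPDH/TPI/NAD/arsenate coupling and diaphorase/resazurin added. Fluorescence read after 20 min at RT, 525/598 nm.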
HCMV antiviral = inhibitors of human cytomegalovirus; activity change, negative = inhibition, % at 57.5 µM; HFF cells, HCMV-luciferase reporter, 72 h; hits give low values; 410,000 compounds, 4.5% hits; in the data active means activity change below about -60%; inconclusive means no clear call, values can overlap the other calls; inactive means above about -39%
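Human foreskin fibroblasts infected with luciferase-reporter HCMV at MOI 1 PFU/cell, compounds at two doses. Luciferase measured 72 h post infection; normalized to buffer-only basal and Salinomycin (10uM) controls.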
An asterisk follows results filed as active; ? = inconclusive; . = not tested or not shown; [ ] = remark or other dose. Hits are enriched below; roughly 8.3% of the tested compounds scored in any of these assays. Unless noted, the call rests on the fitted dose curve; in most records, active means well fitted curve in the direction sought with a large enough effect; inconclusive means small, poorly fitted or top-dose-only effect, or another doubt; inactive means no such curve, though single readings can be large; an effect the other way counts as inactive or inconclusive. On the % scale 0 is the no-effect control and ±100 the full control effect.

SMILES	MARV entry inh	HCV inh	Lassa entry inh	FMDV antiviral	FBPA Giardia inh	HCMV antiviral
N#CC1=C(SCC(=O)Nc2cccc3cccnc23)NC(=O)C(C#N)C12CCCCC2 (stereo unspecified)	3%	-3%	21%	-10%	?	-13
CCN1CCN(C(=O)c2cn(CCOC)c(=O)c3c2c2ccccc2n3C)CC1	5%	20%	19%	-10%	-4%	10
NC(N)=N/N=C/c1ccc(Cl)cc1Cl	3.2µM*	?	?	0%	2%	-3
COc1ccc2nc(SCC(=O)NN)cc(C)c2c1	-33%	10%	0%	-12%	-5%	-15
Fc1ccc(Nc2nnc(C(F)(F)F)s2)cc1Cl	?	?	?	0%	-12%	-98*
COCC(C)N1CCC(n2nccc2NC(=O)c2ccccc2Cl)CC1 (stereo unspecified)	11%	30%	2%	-11%	.	25
CSCC[C@H](N)C(=O)N[C@@H](CCC(=O)O)C(=O)N[C@H](C(=O)NCC(=O)N[C@@H](Cc1c[nH]c2ccccc12)C(=O)N[C@@H](Cc1ccc(O)cc1)C(=O)N[C@@H](CCCNC(=N)N)C(=O)N[C@@H](CO)C(=O)N1CCC[C@H]1C(=O)N[C@@H](Cc1ccccc1)C(=O)N[C@@H](CO)C(=O)N[C@@H](CCCNC(=N)N)C(=O)N[C@H](C(=O)N[C@H](C(=O)N[C@@H](Cc1cnc[nH]1)C(=O)N[C@@H](CC(C)C)C(=O)N[C@@H](Cc1ccc(O)cc1)C(=O)N[C@@H](CCCNC(=N)N)C(=O)N[C@@H](CC(N)=O)C(=O)NCC(=O)N[C@@H](CCCCN)C(=O)O)C(C)C)C(C)C)C(C)C	.	.	.	.	8%	.
CCOc1ccc(NC(=O)CCc2nnc3n(C)c(=O)c4sccc4n23)cc1	-3%[46.1 µM]	.	6%[46.1 µM]	-9%	.	5
CC12CCC3C(CCC4(O)CC(O)CCC34C=O)C1(O)CCC2C1=CC(=O)OC1 (stereo unspecified)	0.45µM*	?	0.71µM*	?	.	-100*
COc1cccc(NC(=O)CN(C)CC(=O)Nc2ccc(Br)cc2)c1	12%	7%	-13%	2%	-8%	18
CS(=O)(=O)N1CCC2(CC1)CN(Cc1ccc(C#N)cc1)C2	.	.	.	-6%	0%	.
Cc1sc2ncnc(N3CCN(C(=O)c4ccco4)CC3)c2c1C	?	?	?	-21%	8%	-67*
C[C@@H]1CN([C@H](C)CO)S(=O)(=O)c2ccc(Br)cc2O[C@H]1CN(C)CC1CCOCC1	.	.	.	.	.	-22
COc1cccc(CNC(=O)CSc2nc3ccccc3nc2Cc2ccc(C)cc2)c1OC	.	.	0%[46.1 µM]	-7%	.	-92*
COC(=O)[C@@H]1CCCN1C(=O)c1cc(NC(=O)C2CCC2)c2c(c1)nc(-c1ccncc1)n2C	.	.	.	-10%	.	.
CCc1cc2c(NCc3ccco3)ncnc2s1	?	16µM*	0%	?	-18%	-32
CCOC(=O)c1c(NC(=O)CN2CCCCC2)sc2c1CCN(C(=O)OCC)C2	?	10µM*	?	.	.	-60*
Cc1ccc(C(=O)Nc2nc(COc3ccccc3)cs2)s1	-20%	11µM*	-45%	.	6%	-75*
COc1cccc(-c2cc(C(=O)Nc3ccncc3)c3ccccc3n2)c1	?	?	-13%	?	-1%	3
CCN(CC)CCCNc1sc(S(=O)(=O)c2ccccc2)nc1S(=O)(=O)c1ccc(Cl)cc1	?	.	-33%[46.1 µM]	20%	.	-75*
COc1cccc(CCNC(=O)c2ccc(OC)c(OC3CCN(C(C)C)CC3)c2)c1	.	-14%	.	-6%	.	7
Cc1cc(NC(=O)c2ccc3c(c2)OCO3)ccc1NC(=O)c1ccco1	8%	?	-4%	32%	-20%	?
O=C(O)c1cc(N/N=C/c2ccc3c(c2)OCO3)ccc1Cl	2.5µM*	5%	?	14µM*	4%	98
CCOC(=O)CNC(=O)CSc1nnc(NC(=O)c2ccc3c(c2)OCO3)s1	?	4%	?	-5%	.	71
Cc1ccc(NC(=O)CSC2=C(C#N)C(c3ccco3)C3=C(CCCC3=O)N2)cc1 (stereo unspecified)	?	-13%	?	-5%	?	7
Cc1cc(=O)oc2cc(O)c(O)cc12	.	.	.	34%	-11%	.
COc1ccc(C2(CNC(=O)C(=O)Nc3ccc(C)c(Cl)c3)CCCC2)cc1OC	9%[46.1 µM]	.	-9%[46.1 µM]	?	.	0

Screens: PubChem BioAssay, National Center for Advancing Translational Sciences (NCATS)
